Experimental data reported in PubChem BioAssay.
Where “and” joins values, the source holds several entries; their conditions need not be identical. Equal values may be shown once. Calls of active or inactive are those of the source.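 Rule for the calls, unless noted: active = compounds whose cell count with miR-34 switched on is under 0.7 times the count with it off; inactive = the rest.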

Assays:
[1] = liver-stage malaria parasite growth inhibition, primary screen, cell-based, HepG2, luciferase luminescence, HepG2 viability (AID 624349; in the data active = parasite load remaining mostly below about 12%, no sharp cut-off; inactive = mostly above about 10%;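 note: 100% = mean of DMSO negative control wells on the same plate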); details: P. berghei liver stage in HepG2, luciferase luminescence, concentration not given here; parasite load remaining: stronger effect = lower value; viability: measured here: HepG2 viability without parasites
[2] = stimulators of nuclear beta-catenin in C2C12, primary screen, imaging, WNT3A-conditioned medium, mouse C2C12, NPC library (AID 1117326; in the data active = nuclear beta-catenin stimulation mostly above about 4.2%, no sharp cut-off; inactive = mostly below about 10%); details: stronger effect = higher value
[3] = stimulators of insulin release from INS-1E, primary screen, cell-based, 5 mM glucose, NPC library (AID 1117329;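 active = compound raises insulin release from rat beta cells at 5 mM glucose, no numeric limit stated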); details: rat INS-1E insulin secretion, at 10 µM, stronger effect = higher value
[4] = growth inhibition of GSK3B-pretreated HCT116 cells – cell-based, CellTiter-Glo, 0.2 to 20 µM (AID 1117336;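 active = compounds lowering colon cancer cell viability after pretreatment blocking the GSK3B kinase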); details: HCT116 viability after GSK3B inhibitor, at 20 µM, stronger effect = higher value
[5] = inhibition of endothelial tube formation, primary screen, imaging, VEGF stimulated, CD31 staining, tube area, NPC library (AID 1117340;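 active = compound that reduces growth-factor-driven endothelial tube area in a mixed cell culture, no cutoff stated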); details: VEGF-stimulated ADSC/ECFC co-culture, at 10 µM, stronger effect = higher value
[6] = glucagon-like peptide 1 release enhancers, primary assay, NCI-H716 cell line, NPC library (AID 1117341;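 active = compound raises GLP1 secretion from the human gut endocrine cells, with no numeric limit stated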); details: NCI-H716 cells, at 10 µM, stronger effect = higher value
[7] = HCT116 colon cancer cell growth inhibition, primary screen, CellTiter-Glo luminescence, NPC library (AID 1117342;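 active = compounds that lower survival of HCT116 colon cancer cells in the luminescence readout, no numeric limit stated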); details: at 20 µM (top of the series)
[8] = CellTiter-Glo luminescent readout of SW480 viability loss, NPC library primary (AID 1117343;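 active = compounds that lower viability of the colon cancer cells in the luminescence readout, with no numeric limit stated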); details: CellTiter-Glo luminescence; at 20 µM (top of the series) unless noted
[9] = decreased DLD-1 cellular survival, CellTiter-Glo luminescent readout, NPC compound collection, primary HTS (AID 1117346;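 active = compounds that lower survival of DLD-1 colon cancer cells in the luminescence readout, no cutoff given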); details: DLD-1 viability, CellTiter-Glo luminescence; at 20 µM (top of the series)
[10] = differential killing of epithelial or mesenchymal cells, primary screen, imaging, PC-3E GFP, TEM4-18 mCherry, co-culture (AID 1345086;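 active = compounds killing one labelled cell type while sparing the other, by normalised counts and ratio limits, not self-fluorescent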;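 for all read-outs here: cells exposed to compound for 72 h before imaging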;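 for red/green cell ratio (normalised): normalised mesenchymal count divided by normalised epithelial count so high means epithelial killing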); details: imaging cell counts, at 1 µM; for red/green cell ratio (normalised): actives lie on both sides, counts scaled to control wells, 1 = unselective
[11] = sensitizers of A549 cells to miR-34 induction, primary screen, imaging, A549 dox-inducible miR-34, nuclei and caspase counts (AID 1347080); details: A549 miR-34 inducible, Hoechst nuclei count, 48 h
[12] = survival rescue of mitochondrial mutant cells in low glucose, primary screen, MELAS cybrids, Rieske KO mouse fibroblasts, CellTiter-Glo (AID 1508586;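 active = mean z-score across replicates of 1.96 or higher in either the MELAS or the Rieske mutant cell line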;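 note: z relative to plate mean and SD of compound and empty wells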)
[13] = molecular target: NAD(+) hydrolase SARM1 (Homo sapiens) (UniProt Q6SZW1); test: SARM1 TIR NADase inhibitors, cell lysate, NAD-Glo luminescence (AID 1508614;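 active = compound whose remaining NAD level is above about 45 nM, limit read from the data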;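 note: higher remaining NAD means stronger inhibition of SARM1 NADase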); details: SAM-TIR HEK293T lysate NADase, at 1 µM, stronger effect = higher value
Sequence of NAD(+) hydrolase SARM1 (Homo sapiens) (Q6SZW1 whole entry, looked up): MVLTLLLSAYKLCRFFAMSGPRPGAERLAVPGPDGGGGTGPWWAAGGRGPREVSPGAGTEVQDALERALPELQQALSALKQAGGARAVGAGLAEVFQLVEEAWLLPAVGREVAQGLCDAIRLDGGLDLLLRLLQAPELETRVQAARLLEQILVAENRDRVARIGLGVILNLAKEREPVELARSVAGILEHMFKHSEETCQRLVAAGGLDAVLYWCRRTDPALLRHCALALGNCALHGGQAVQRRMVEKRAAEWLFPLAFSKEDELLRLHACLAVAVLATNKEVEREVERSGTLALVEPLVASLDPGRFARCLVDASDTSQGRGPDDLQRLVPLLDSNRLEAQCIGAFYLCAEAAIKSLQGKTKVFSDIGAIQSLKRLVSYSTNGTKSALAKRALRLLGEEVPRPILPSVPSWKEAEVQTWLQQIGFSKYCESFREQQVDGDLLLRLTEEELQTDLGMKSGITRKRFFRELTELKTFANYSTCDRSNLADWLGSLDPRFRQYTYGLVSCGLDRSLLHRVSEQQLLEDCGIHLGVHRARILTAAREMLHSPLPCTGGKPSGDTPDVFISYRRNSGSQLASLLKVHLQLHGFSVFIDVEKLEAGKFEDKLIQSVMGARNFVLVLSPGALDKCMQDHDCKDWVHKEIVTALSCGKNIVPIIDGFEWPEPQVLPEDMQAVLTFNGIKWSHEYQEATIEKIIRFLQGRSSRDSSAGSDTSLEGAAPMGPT

[14] = hESC survival regulators, cell-based (AID 493140; call rule not given here;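 note: cells exposed to compounds for four days before counting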); details: human embryonic stem cell survival screen; stronger effect = higher value
[15] = measured here: epithelial PC-3E GFP cell survival
[16] = measured here: mesenchymal TEM4-18 mCherry cell survival
[17] = stronger effect = lower value, cell number ratio, induced over uninduced
[18] = measured here: relative caspase fold change +Dox/-Dox
[19] = measured here: total cells with miR-34 induction, stronger effect = lower value
[20] = measured here: total cells without miR-34 induction
[21] = MELAS cybrid survival, CellTiter-Glo 48 h, stronger effect = higher value
[22] = Rieske KO mouse fibroblast survival, CellTiter-Glo 72 h

With COc1cc(C(=O)N2CCOCC2)cc(OC)c1OC the parasite load remaining [1] was 75.3% (inactive), the viability [1] was 105% and the nuclear beta-catenin stimulation ([2]; at 10 µM) was 0.3% (inactive). The nuclear beta-catenin stimulation ([2]; stimulation, at 2 µM) was -0.7%, the insulin secretion stimulation [3] was -1.8% (inactive) and the viability decrease [4] was 14.1% (inactive). The tube area decrease [5] was -2.8% (inactive), the GLP1 secretion stimulation [6] was 6.1% (inactive) and the inhibition of viability [7] was -2.4% (inactive). The viability decrease (inhibition) [8] was 30.7% (inactive), the viability decrease (inhibition) [9] was 20.1% (inactive) and the red/green cell ratio (normalised) [10] was 1.06 (inactive). The normalised cell number [10, 15] was 1.01, the normalised cell number [10, 16] was 1.07 and the fold change [11, 17] was 0.951 (inactive). The fold change [11, 18] was 1.55, the cell count [11, 19] was 11700 and the cell count [11, 20] was 12300. For the same molecule, the z-score [12, 21] was 0.673 (inactive), the z-score [12, 22] was 0.477 and the remaining NAD [13] was 10 nM (inactive).
With CC(C)(C)C(=O)C(Oc1ccc(Cl)cc1)n1ccnc1 (stereo unspecified) the parasite load remaining [1] was 15% (inactive), the viability [1] was 70% and the nuclear beta-catenin stimulation ([2]; at 10 µM) was 2.6% (inactive). For the same molecule, the nuclear beta-catenin stimulation ([2]; stimulation, at 2 µM) was 1.9%, the insulin secretion stimulation [3] was 2.5% (inactive) and the viability decrease [4] was 6.3% (inactive). The tube area decrease [5] was 11.3% (inactive), the GLP1 secretion stimulation [6] was 7.4% (inactive) and the inhibition of viability [7] was 34.8% (inactive). The viability decrease (inhibition) [8] was 27.1% (inactive), the viability decrease (inhibition) [9] was 44.1% (inactive) and the red/green cell ratio (normalised) [10] was 0.92 (inactive). For the same molecule, the normalised cell number [10, 15] was 0.94, the normalised cell number [10, 16] was 0.86 and the fold change [11, 17] was 0.911 (inactive) and 0.872 (inactive). The fold change [11, 18] was 1.11 and 1.1, the cell count [11, 19] was 8350 and 8730 and the cell count [11, 20] was 9170 and 10000. The z-score [12, 21] was -0.118 (inactive) and 0.2 (inactive), the z-score [12, 22] was -0.278 and -0.284 and the remaining NAD [13] was 10 nM (inactive).
With O=C(Nc1ccccc1)OCC(CN1CCCCC1)OC(=O)Nc1ccccc1 (stereo unspecified) the survival [14] was 16 (inactive), the parasite load remaining [1] was 59.3% (inactive) and 41.7% (inactive) and 36.2% (inactive) and the viability [1] was 79.1% and 91.5% and 107%. The nuclear beta-catenin stimulation ([2]; at 10 µM) was -0.9% (inactive), the nuclear beta-catenin stimulation ([2]; stimulation, at 2 µM) was -0.9% and the insulin secretion stimulation [3] was 14.9% (inactive). For the same molecule, the viability decrease [4] was 36.4% (inactive), the tube area decrease [5] was 1.6% (inactive) and the GLP1 secretion stimulation [6] was -0.5% (inactive). The inhibition of viability [7] was 75.7% (active), the viability decrease (inhibition) [8] was 65.2% (active) and the viability decrease (inhibition) [9] was 32.3% (inactive). For the same molecule, the red/green cell ratio (normalised) [10] was 0.79 (inactive), the normalised cell number [10, 15] was 1.18 and the normalised cell number [10, 16] was 0.92. The fold change [11, 17] was 0.99 (inactive) and 0.916 (inactive), the fold change [11, 18] was 1.08 and 5.69 and the cell count [11, 19] was 8030 and 11400. For the same molecule, the cell count [11, 20] was 8110 and 12500, the z-score [12, 21] was 0.475 (inactive) and the z-score [12, 22] was -0.0131. The remaining NAD [13] was 10 nM (inactive).
In the case of CCCCOc1cc(C(=O)OCCN(CC)CC)ccc1N, the survival [14] is reported as 11.5 (inactive), the parasite load remaining [1] is reported as 22.4% (inactive) and 92.2% (inactive) and the viability [1] is reported as 49.5% and 89.9%. For the same molecule, the nuclear beta-catenin stimulation ([2]; at 10 µM) was 1.9% (inactive), the nuclear beta-catenin stimulation ([2]; stimulation, at 2 µM) was 3.9% and the insulin secretion stimulation [3] was 50.7% (active). For the same molecule, the viability decrease [4] was 45.5% (inactive), the tube area decrease [5] was 14.2% (inactive) and the GLP1 secretion stimulation [6] was 7.1% (inactive). The inhibition of viability [7] was 66% (active), the viability decrease (inhibition) [8] was 51.8% (active) and the viability decrease (inhibition) [9] was 81.6% (active). For the same molecule, the red/green cell ratio (normalised) [10] was 0.93 (inactive), the normalised cell number [10, 15] was 1.02 and the normalised cell number [10, 16] was 0.95. The fold change [11, 17] was 0.886 (inactive) and 0.893 (inactive) and 0.93 (inactive), the fold change [11, 18] was 1.39 and 0.433 and 0.883 and the cell count [11, 19] was 8530 and 8120 and 7780. The cell count [11, 20] was 9620 and 9090 and 8360, the z-score [12, 21] was 0.206 (inactive) and -0.26 (inactive) and 0.345 (inactive) and the z-score [12, 22] was -0.405 and -0.149 and 0.0628. For the same molecule, the remaining NAD [13] was 10 nM (inactive).
